# According to PubChem BioAssay (Tox21):
# Unmarked numbers belong to inactive results. Records with an inconclusive call do not appear. Entries that show only a call come without a potency. Activity calls are given as the source filed them. Unless noted, the call rests on the fitted dose curve; in most records, active means well fitted curve in the direction sought with a large enough effect in the repeat runs; inconclusive means weak or mixed curves; inactive means no such curve, though single readings can be large; an effect the other way counts as inactive or inconclusive.
# Tests used:
# [1] = qHTS assay to test for compound auto fluorescence at 535 nm (green) in HEK293 cells (AID 720680)
# [2] = qHTS assay to test for compound auto fluorescence at 460 nm (blue) in HEK293 cell free culture (AID 720681)
# In short: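 Blue fluorescence (Ex 405/Em 460 nm, triamterene-equivalent) was read immediately after pin transfer of compound or DMSO into medium (DMEM, 10% FBS) without cells.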
# [3] = qHTS assay to test for compound auto fluorescence at 535 nm (green) in HEK293 cell free culture (AID 720682)
# In short: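 Each library compound, or DMSO control, is added by pintool to medium alone, comprising DMEM and 10% FBS. Emission at 535 nm following 485 nm excitation is quantified against fluorescein.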
# [4] = qHTS assay to test for compound auto fluorescence at 590 nm (red) in HEK293 cell free culture (AID 720683)
# In short: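 Red-channel autofluorescence of compounds in culture medium (DMEM, 10% FBS), no cells, measured at 540/590 nm. Rose Bengal sodium is the reference fluorophore for equivalence.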
# [5] = qHTS assay to test for compound auto fluorescence at 590 nm (red) in HepG2 cell free culture (AID 720684)
# In short: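 No cells present: MEM + 10% FBS only. Compound pinned in, red label read (540/590 nm). Activity = fluorescence equivalent to Rose Bengal sodium.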
# [6] = qHTS assay to test for compound auto fluorescence at 460 nm (blue) in HepG2 cell free culture (AID 720685)
# In short: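 Cell-free plates of MEM plus 10% FBS received 23 nL compound or DMSO vehicle; blue-channel (405/460 nm) intensity scored against triamterene as reference fluorophore.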
# [7] = qHTS assay to test for compound auto fluorescence at 535 nm (green) in HepG2 cell free culture (AID 720686)
# [8] = qHTS assay to test for compound auto fluorescence at 460 nm (blue) in HepG2 cells (AID 720687)
# In short: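 Blue-channel autofluorescence (Ex/Em 405/460 nm, triamterene-equivalent) was measured after 1 hr compound exposure at 37 C, 5% CO2. Cells were HepG2, plated overnight at 37 C in MEM plus 10% FBS.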
# [9] = qHTS assay to identify small molecule antagonists of the glucocorticoid receptor (GR) signaling pathway - cell viability counter screen (AID 720693); further: nearly all actives have a fitted effect of over 55% in size
# [10] = qHTS assay for identifying genotoxic compounds that show differential cytotoxicity against isogenic chicken DT40 cell lines with known DNA damage response pathways - wild type cell line (AID 743012); further: nearly all actives have a fitted effect of over 60% in size; further: potency means the concentration at half of the fitted maximal effect
# In short: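 Viability of DNA repair-proficient chicken DT40 cells was assessed by CellTiter-Glo luminescence following 40 h compound exposure at 37 C/5% CO2.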
# [11] = qHTS assay for identifying genotoxic compounds that show differential cytotoxicity against isogenic chicken DT40 cell lines with known DNA damage response pathways - Rev3 mutant cell line (AID 743014); further: nearly all actives have a fitted effect of over 55% in size; further: potency means the concentration at half of the fitted maximal effect
# [12] = qHTS assay for identifying genotoxic compounds that show differential cytotoxicity against isogenic chicken DT40 cell lines with known DNA damage response pathways - Rad54/Ku70 mutant cell line (AID 743015); further: nearly all actives have a fitted effect of over 60% in size; further: potency means the concentration at half of the fitted maximal effect
# [13] = qHTS assay to identify small molecule antagonists of the androgen receptor (AR) signaling pathway - cell viability counter screen (AID 743033; further: nearly all actives have a fitted effect of over 45% in size; further: potency means the concentration at half of the fitted maximal effect)
# [14] = qHTS assay to identify small molecule antagonists of the androgen receptor (AR) signaling pathway using the MDA cell line - cell viability counter screen (AID 743041; further: nearly all actives have a fitted effect of over 45% in size)
# In short: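 Using the breast carcinoma line MDA-kb2 AR-luc, test chemicals were co-incubated with R1881 for 16 h; CellTiter-Fluor reagent, added at 15.5 h, provided a fluorescence measure of live cells.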
# [15] = molecular target: Glucocorticoid receptor (Homo sapiens) (UniProt P04150); assay: qHTS assay to identify small molecule agonists of the glucocorticoid receptor (GR) signaling pathway (AID 720691; active means well fitted activation curve with a large enough effect in the signal ratio in the repeat runs, not every such curve was filed as active; the % refers to the signal ratio)
# Glucocorticoid receptor (Homo sapiens), sequence (P04150 whole entry, looked up): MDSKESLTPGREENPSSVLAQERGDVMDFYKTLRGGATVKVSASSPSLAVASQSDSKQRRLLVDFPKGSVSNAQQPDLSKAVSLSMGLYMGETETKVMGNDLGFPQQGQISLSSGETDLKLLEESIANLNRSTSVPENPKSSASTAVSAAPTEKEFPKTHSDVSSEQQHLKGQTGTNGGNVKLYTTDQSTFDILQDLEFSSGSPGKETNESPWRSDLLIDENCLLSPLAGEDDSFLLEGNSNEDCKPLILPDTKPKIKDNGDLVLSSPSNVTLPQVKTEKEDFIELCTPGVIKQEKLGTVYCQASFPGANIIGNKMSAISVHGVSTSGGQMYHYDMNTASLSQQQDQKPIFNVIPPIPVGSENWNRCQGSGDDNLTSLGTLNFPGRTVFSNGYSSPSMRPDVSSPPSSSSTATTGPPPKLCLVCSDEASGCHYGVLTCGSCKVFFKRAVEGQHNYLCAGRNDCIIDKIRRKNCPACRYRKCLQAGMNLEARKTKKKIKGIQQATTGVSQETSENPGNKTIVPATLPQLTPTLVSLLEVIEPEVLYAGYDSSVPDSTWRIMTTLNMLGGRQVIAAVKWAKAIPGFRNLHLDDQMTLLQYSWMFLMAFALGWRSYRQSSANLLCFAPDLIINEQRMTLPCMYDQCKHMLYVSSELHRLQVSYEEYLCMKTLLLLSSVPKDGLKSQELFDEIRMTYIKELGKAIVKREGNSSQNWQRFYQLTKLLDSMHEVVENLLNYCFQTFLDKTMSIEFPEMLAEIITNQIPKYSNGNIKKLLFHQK
# In short: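 Compounds in DMSO, alongside positive controls, were added to GR-bla HeLa reporter cells and incubated 18 h at 37 C; GRE-driven beta-lactamase was detected by fluorescence after 2 h with FRET substrate at room temperature.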
# [16] = molecular target: Androgen receptor (Homo sapiens) (UniProt P10275); assay: qHTS assay to identify small molecule antagonists of the androgen receptor (AR) signaling pathway (AID 743035; active means well fitted inhibition curve with a large enough effect in the signal ratio in the repeat runs, not every such curve was filed as active; the % refers to the signal ratio)
# Androgen receptor (Homo sapiens), sequence (P10275 whole entry, looked up): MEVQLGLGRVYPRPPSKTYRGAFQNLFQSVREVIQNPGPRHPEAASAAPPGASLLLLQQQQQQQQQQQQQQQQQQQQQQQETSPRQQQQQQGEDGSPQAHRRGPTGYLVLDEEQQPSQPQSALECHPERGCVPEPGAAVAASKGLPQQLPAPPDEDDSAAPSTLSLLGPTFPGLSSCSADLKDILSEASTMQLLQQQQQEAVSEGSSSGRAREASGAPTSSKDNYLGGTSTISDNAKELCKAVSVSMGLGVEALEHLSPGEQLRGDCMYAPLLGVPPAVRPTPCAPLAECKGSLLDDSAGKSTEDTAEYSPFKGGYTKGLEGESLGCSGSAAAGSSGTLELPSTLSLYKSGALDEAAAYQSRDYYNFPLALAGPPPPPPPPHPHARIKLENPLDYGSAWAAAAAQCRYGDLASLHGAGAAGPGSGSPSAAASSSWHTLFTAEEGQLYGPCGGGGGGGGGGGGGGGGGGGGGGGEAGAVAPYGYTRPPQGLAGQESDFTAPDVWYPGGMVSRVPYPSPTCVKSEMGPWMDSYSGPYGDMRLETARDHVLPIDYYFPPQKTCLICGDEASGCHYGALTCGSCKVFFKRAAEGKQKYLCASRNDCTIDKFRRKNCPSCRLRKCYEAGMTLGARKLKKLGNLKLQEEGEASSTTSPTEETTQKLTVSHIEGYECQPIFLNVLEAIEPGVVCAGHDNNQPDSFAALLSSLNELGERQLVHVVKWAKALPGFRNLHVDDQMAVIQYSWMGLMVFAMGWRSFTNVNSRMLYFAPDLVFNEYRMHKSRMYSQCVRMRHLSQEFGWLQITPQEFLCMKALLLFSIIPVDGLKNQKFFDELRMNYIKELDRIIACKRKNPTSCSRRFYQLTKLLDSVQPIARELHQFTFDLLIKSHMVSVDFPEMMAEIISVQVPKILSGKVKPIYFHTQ
# In short: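 Reporter HEK293 cells were exposed to compounds and R1881 overnight (16 h, 37C); beta-lactamase activity was then quantified by FRET fluorescence.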
# [17] = molecular target: Androgen receptor (Homo sapiens) (UniProt P10275); assay: qHTS assay to identify small molecule agonists of the androgen receptor (AR) signaling pathway (AID 743036; active means well fitted activation curve with a large enough effect in the signal ratio in the repeat runs, with a control signal flat, not every such curve was filed as active; the % refers to the signal ratio)
# In short: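 Following a 4 h settling period, AR-UAS-bla HEK293 cells were dosed with compounds for 16 h at 37C. A 2 h room-temperature incubation with LiveBLAzer B/G FRET substrate preceded the fluorescence measurement.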
# [18] = molecular target: Androgen receptor (Homo sapiens) (UniProt P10275); assay: qHTS assay to identify small molecule agonists of the androgen receptor (AR) signaling pathway using the MDA cell line (AID 743040; further: nearly all actives have a fitted effect of over 20% in size)
# In short: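 Stable MMTV-luciferase reporter in MDA-kb2 cells; note the promoter carries GR as well as AR response elements. 16 h compound treatment, 37C, 0% CO2; ONE-Glo luminescence endpoint.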
# [19] = molecular target: Androgen receptor (Homo sapiens) (UniProt P10275); assay: qHTS assay to identify small molecule antagonists of the androgen receptor (AR) signaling pathway using the MDA cell line (AID 743042; further: nearly all actives have a fitted effect of over 55% in size)
# In short: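 Antagonist mode: compounds plus R1881 agonist added to MDA-kb2 AR-luc cells, incubated 16 h at 37C. Luciferase reporter luminescence quantified, with multiplexed CellTiter-Fluor readout for cell viability.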
# [20] = molecular target: Glucocorticoid receptor (Homo sapiens) (UniProt P04150); assay: qHTS assay to identify small molecule antagonists of the glucocorticoid receptor (GR) signaling pathway (AID 720692; active means well fitted inhibition curve with a large enough effect in the signal ratio in the repeat runs, not every such curve was filed as active; the % refers to the signal ratio)
# In short: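 In a 1536-well cell format, compounds were added 4 h after seeding GR-bla HeLa cells, together with dexamethasone at 5 nM final; reporter activity was measured by FRET-substrate fluorescence following 18 h at 37 C.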
Compound,outcome [1],outcome [2],outcome [3],outcome [4],outcome [5],outcome [6],outcome [7],outcome [8],outcome [9],Potency [10],Potency [11],Potency [12],Potency [13],Potency [14],Potency [15],Potency [16],outcome [17],outcome [18],Potency [19],outcome [20]
COc1cc2c(cc1OC)[C@@H]1CC(=O)[C@@H](CC(C)C)CN1CC2,inactive,inactive,inactive,inactive,inactive,inactive,inactive,inactive,inactive,23.7 µM (active),21.1 µM (active),29.8 µM (active),inactive,inactive,–,–,–,–,–,–
O=C1c2ccccc2C(=O)c2cc(S(=O)(=O)O)ccc21,inactive,inactive,inactive,inactive,inactive,inactive,inactive,inactive,–,inactive,–,inactive,inactive,inactive,inactive,–,–,–,–,–
NC(CO)C(=O)NNCc1ccc(O)c(O)c1O (stereo not given),inactive,inactive,inactive,inactive,inactive,inactive,inactive,inactive,inactive,–,–,inactive,inactive,inactive,–,inactive,inactive,inactive,inactive,–
CC(=O)c1ccc2c(c1)Cc1ccccc1-2,inactive,inactive,inactive,inactive,inactive,inactive,inactive,inactive,inactive,–,inactive,inactive,inactive,inactive,–,–,–,–,–,–
CC(C)OC(=O)CCCCC(=O)OC(C)C,inactive,inactive,inactive,inactive,inactive,inactive,inactive,inactive,–,–,–,inactive,inactive,inactive,inactive,–,–,–,–,–
N[C@@H](CCC(=O)N[C@@H](CS)C(=O)NCC(=O)O)C(=O)O,inactive,inactive,inactive,inactive,inactive,inactive,inactive,inactive,inactive,inactive,inactive,inactive,inactive,inactive,–,–,–,–,–,–
c1ccc2nccnc2c1,inactive,inactive,inactive,inactive,inactive,inactive,inactive,inactive,inactive,inactive,inactive,63.1 µM (active),inactive,inactive,–,–,–,–,–,inactive
CC(N)C(=O)OC(C)(C)Cc1ccc(Cl)cc1 (stereo not given),inactive,inactive,inactive,inactive,inactive,inactive,inactive,inactive,inactive,21.1 µM (active),–,–,inactive,inactive,–,–,–,–,–,–
O=C(NCCc1c[nH]c2ccccc12)c1cccnc1,inactive,inactive,inactive,inactive,inactive,inactive,inactive,inactive,–,inactive,inactive,inactive,inactive,inactive,–,–,inactive,inactive,inactive,–
CC(S)C(=O)NCC(=O)O (stereo not given),inactive,inactive,inactive,inactive,inactive,inactive,inactive,inactive,inactive,inactive,inactive,inactive,inactive,inactive,–,inactive,inactive,inactive,inactive,–
COCCOC(=O)C1=C(C)NC(C)=C(C(=O)OC(C)C)C1c1cccc([N+](=O)[O-])c1 (stereo not given),inactive,inactive,inactive,inactive,inactive,inactive,inactive,inactive,inactive,26.6 µM (active),26.6 µM (active),23.7 µM (active),inactive,inactive,–,–,–,–,–,–
CCCCCCCCCCCCCC,inactive,inactive,inactive,inactive,inactive,inactive,inactive,inactive,inactive,inactive,inactive,inactive,–,inactive,–,–,–,–,–,–
O=Cc1ccc(Cl)c(Cl)c1,inactive,inactive,inactive,inactive,inactive,inactive,inactive,inactive,–,inactive,–,inactive,inactive,inactive,inactive,–,–,–,–,–
OC[C@H](Cc1cccc(O)c1)[C@H](CO)Cc1cccc(O)c1,inactive,inactive,inactive,inactive,inactive,inactive,inactive,inactive,–,–,–,–,inactive,inactive,inactive,–,–,–,–,–
Nc1nnc(-c2cccc(Cl)c2Cl)c(N)n1,inactive,inactive,inactive,inactive,inactive,inactive,–,inactive,–,inactive,inactive,inactive,inactive,inactive,–,–,–,–,–,–
C=C(C)C1CCC(C)(O)CC1 (stereo not given),inactive,inactive,inactive,inactive,inactive,–,inactive,inactive,inactive,inactive,inactive,inactive,inactive,inactive,inactive,inactive,inactive,inactive,inactive,inactive
On1nnc2ccccc21,inactive,inactive,inactive,inactive,inactive,inactive,–,inactive,inactive,–,–,–,0.616 µM (active),inactive,inactive,–,–,–,–,inactive
CC(=C(CCOC(=O)C(C)C)SSC(CCOC(=O)C(C)C)=C(C)N(C=O)Cc1cnc(C)nc1N)N(C=O)Cc1cnc(C)nc1N,inactive,inactive,inactive,inactive,inactive,inactive,–,inactive,inactive,inactive,–,inactive,inactive,inactive,inactive,–,–,–,–,inactive
CCNC(=O)C1CC(C)CCC1C(C)C (stereo not given),inactive,inactive,inactive,inactive,inactive,–,inactive,inactive,inactive,inactive,inactive,inactive,inactive,inactive,inactive,–,–,–,–,inactive
Cc1cccc(C)c1OCC(C)N (stereo not given),inactive,inactive,inactive,inactive,inactive,inactive,–,inactive,–,–,–,–,–,inactive,–,–,–,–,–,–
O=S(=O)(O)CCN1CCN(CCO)CC1,inactive,inactive,inactive,inactive,inactive,inactive,–,inactive,–,inactive,inactive,inactive,inactive,inactive,inactive,–,–,–,–,inactive
CCCC/C=C/C=C\C=O,inactive,inactive,inactive,inactive,inactive,inactive,inactive,inactive,–,–,–,61.1 µM (active),–,inactive,–,–,inactive,inactive,inactive,–
NS(=O)(=O)c1ccc(NC(=O)CCC(=O)O)cc1,inactive,inactive,inactive,inactive,inactive,inactive,–,inactive,inactive,inactive,inactive,inactive,inactive,inactive,inactive,–,–,–,–,inactive
CC(CO)c1ccccc1 (stereo not given),inactive,inactive,inactive,inactive,inactive,inactive,inactive,inactive,–,inactive,inactive,inactive,inactive,inactive,–,–,inactive,inactive,inactive,–
COC(=O)c1ccccc1C(=O)c1ccc(OCCN2CCCCC2)cc1,inactive,inactive,inactive,inactive,inactive,inactive,inactive,inactive,–,1.88 µM (active),1.06 µM (active),2.11 µM (active),inactive,inactive,–,–,–,–,–,–
COC(=O)[C@@H]1[C@H]2C[C@H]3c4[nH]c5ccccc5c4CCN3C[C@@H]2CC[C@@H]1O,inactive,inactive,inactive,inactive,inactive,inactive,inactive,inactive,–,–,–,–,inactive,inactive,–,–,–,–,–,–
CC(C)(C)c1n[nH]c(=S)n(N)c1=O,inactive,inactive,inactive,inactive,inactive,inactive,–,inactive,inactive,–,inactive,inactive,inactive,inactive,inactive,–,–,–,–,inactive
CNC(=O)[C@H]1O[C@@H](n2cnc3c(NCc4cc(Cl)ccc4OCc4cc(C)no4)ncnc32)[C@H](O)[C@@H]1N,inactive,inactive,inactive,inactive,inactive,inactive,–,inactive,inactive,–,inactive,inactive,inactive,inactive,inactive,inactive,inactive,inactive,inactive,inactive
FC(F)(F)c1ccccc1-n1ccnc1,inactive,inactive,inactive,inactive,inactive,inactive,–,inactive,inactive,inactive,inactive,inactive,inactive,inactive,inactive,–,–,–,–,inactive
CC(C)CCCC(C)(C)O,inactive,inactive,inactive,inactive,inactive,inactive,–,inactive,inactive,inactive,inactive,inactive,inactive,inactive,–,–,–,–,–,–
